Measured values as given in PubChem BioAssay (NCI).
About 83,000 compounds went through this panel and 20% of them were active in at least one assay; those are over-represented in the sample as a whole.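 Step 1: grow cells in 96-well plates. Step 2: add test compound at a single concentration. Step 3: incubate 48 h. Step 4: record percent growth.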 Unmarked numbers belong to inactive results. Calls of active or inactive are those of the source. Rule for the calls: active = growth percent below 10; inactive = the rest.

System: PC-3 prostate
Assay: NCI-60 one-dose screen, 48 h (100 = growth as untreated, 0 = no growth, -100 = all killed)
Conditions: 10 µM unless noted

Structure (SMILES) | growth
O=Cc1ccc([N+](=O)[O-])s1 | 92.6%
CC(C)(C)n1cc(-c2ccnc(NCCCNS(=O)(=O)c3ccc(F)cc3)c2)c(-c2cccc(F)c2)n1 | 46.1%
O=C1C(Cl)=C(Nc2ccc(O)cc2)C(=O)N1Cc1ccc(Cl)cc1 | 45.9%
COc1cc(CNC(=O)CCCC/C=C/C(C)C)ccc1OCc1nnc(Nc2ccc([N+](=O)[O-])cc2)o1 | 37.6%
O=C(N/N=C/c1ccc(F)cc1)c1ccc(C(F)(F)F)nc1Nc1cccc(C(F)(F)F)c1 | -1.21% (active)
C=C(C)[C@@H]1CC[C@]2(C(=O)NCCNCCN)CC[C@]3(C)[C@H](CC[C@@H]4[C@@]5(C)C/C(=C/c6ccncc6)C(=O)C(C)(C)[C@@H]5CC[C@]43C)[C@@H]12 | 88.8%
O=C(COc1ccc(-c2nc3ccccc3[nH]2)cc1)N=Nc1c(O)[nH]c2ccc(Cl)cc12 | 25.9%
C/C(=N/O)c1ccc(F)cc1 | 75.5%
COc1ccc(C2=Nc3c/c(=C\c4c(O)[nH]c5ccc(Cl)cc45)ccc3=N2)cc1 | 37%
CCOC(=O)c1cnc2ccccc2c1Cl | 90.9%
CCCc1cc(NC)nc(S(=O)(=O)CC)n1 | 109%
COc1ccc(/C=C2\C(=O)N=C3N2NC(c2cc(Br)ccc2O)C=C(C)N3c2ccccc2)cc1 (stereo unspecified) | 92.1%
O=S(=O)(NCCNc1nccc(-c2c(-c3cccc(F)c3)nc3occn23)n1)c1ccc(Br)cc1 | 73.8%
CCn1cc(C(=O)N/N=C/c2cccs2)c(=O)c2cc(F)c(N3CCNC(C)C3)c(F)c21 (stereo unspecified) | 76.3%
Cn1c(=O)c2[nH]c(N/N=C/c3ccccc3Br)nc2n(C)c1=O | 98.4%
CCCCCCNC(=O)Oc1ccc(/C(=C(/C)Cc2ccc(OC)cc2)c2ccc(OCCCN(C)C)cc2)cc1 | 24.3%
O=C(OCc1ccc2cccc(O)c2n1)N1CCN(C(=O)c2cc3cc(F)ccc3[nH]2)CC1 | -43.9% (active)
CC(=O)[C@@H]1CCC=C2CC[C@]3(C)[C@@H](CC[C@@H]4[C@@]5(C)CCCNC(C)(C)[C@@H]5CC[C@]43C)[C@H]21 | -21.4% (active)

Structure (SMILES) | growth
O=c1oc2ccc([N+](=O)[O-])cc2cc1Br | 96.8%
S=C(Nc1ccc(-c2nc(N3CCOCC3)c3cccn3n2)cc1)Nc1cccnc1 | 16.4%
O=C1/C(=C/c2ccc(-c3ccc(Br)cc3)o2)SC(=S)N1CCc1ccc(O)cc1 | 61.3%
CCOC(=O)CSc1ncnc2c1c(-c1ccccc1)c(-c1ccccc1)n2-c1ccc(C)cc1 | 51.9%
CCNc1cc(-c2cccc(OC(F)(F)F)c2)nc2ccc(N3CCCC3)cc12 | 15.1%
CCCCNC(=O)Oc1ccc(/C(=C(/CC)Cc2ccccc2)c2ccc(OCCN3CCCCCC3)cc2)cc1 | 39.8%
COc1ccc(-c2nc3c(c(-c4ccccc4)nn3-c3ccccc3)c(-c3ccc(N4CCOCC4)cc3)c2C#N)cc1 | 101%
COc1cc(-c2csc(NC(=O)c3cc(-n4cnc(C)c4)cc(C(F)(F)F)c3)n2)cc(OC)c1OC | 37.3%
COc1cc(CNS(=O)(=O)c2ccc(C)cc2)ccc1OCc1cn(-c2ccc(Br)cc2)nn1 | 92.2%
Nc1ncnc2c1N=C(c1ccc3c(c1)OCO3)CC(c1ccc([N+](=O)[O-])cc1)N2 (stereo unspecified) | 47%
COc1ccc(-c2nc3c(c(-c4ccccc4)nn3-c3ccccc3)c(-c3ccc(N4CCN(C)CC4)cc3)c2C#N)cc1 | 94.3%
CCOC(=O)C(=Cc1cccc(Cl)c1)C(=O)OCC | 25.2%
O=C1NC(=O)c2c1c1c3ccccc3ccc1c1[nH]c3ccc(Br)cc3c21 | 3.55% (active)
CC1(c2ccccc2O)NN=C(/N=C/c2cccc([N+](=O)[O-])c2)N1C(Cc1c[nH]c2ccccc12)C(=O)O (stereo unspecified) | 76.9%
CCOP(=O)(OCC)c1nc(-c2ccccc2)oc1NCc1cccnc1 | 101%
CCOC(=O)c1cn2ncnc(Oc3ccc(NC(=O)NC4CCCCC4)c(Cl)c3)c2c1C | 67.7%
COC(=O)c1cc(-c2ccccc2)[nH]c1N/N=C/c1c(Cl)cccc1Cl | 5.23% (active)
COc1ccc(-c2nnc(-c3ccc4c(c3)nc(-c3ccncc3)n4C3CCCCC3)o2)cc1 | 49.7%
